OvCa metastasis = blocks SKOV3ip1 adhesion and invasion in omental model | Potency, µM (series often up to 45.8 µM), actives largely listed as inhibitors | AID 1963576 | 0.1% of 46,000 active | SKOV3ip1-GFP adhesion/invasion on 3D omental model, fluorescence; note: nearly all actives have a fitted effect of over 65% in size
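Primary human omental fibroblast/mesothelial 3D culture pre-formed 48 h. SKOV3ip1-GFP cells added with compounds (0.36-46 umol/L), incubated 2 h RT/16 h 37 C, fixed; GFP cells quantified at 488/509 nm.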
NTMT1 inhibitor = blocks human N-terminal methyltransferase 1 activity; Q9BV86; NTMT1 MTase-Glo SAH luminescence, purified enzyme; Potency, µM (doses to about 114 µM), most hits filed as inhibitors; 2.5% of 59,000 active; note: nearly all actives have a fitted effect of over 65% in size
Target sequence (Q9BV86 whole entry, looked up): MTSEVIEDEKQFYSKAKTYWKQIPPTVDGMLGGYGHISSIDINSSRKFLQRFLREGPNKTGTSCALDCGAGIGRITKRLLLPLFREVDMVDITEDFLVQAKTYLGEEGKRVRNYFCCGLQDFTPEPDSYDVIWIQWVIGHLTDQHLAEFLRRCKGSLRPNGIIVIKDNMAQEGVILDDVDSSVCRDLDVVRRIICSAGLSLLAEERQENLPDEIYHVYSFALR
HTT prom inh = HTT promoter inhibition | 0.93% of 48,000 active | Potency, µM (highest dose often 57.5 µM), actives largely listed as inhibitors | HEK293 HTT promoter firefly luciferase reporter, 24 h; note: nearly all actives have a fitted effect of over 50% in size
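HEK293 luciferase promoter-reporter cells (2,500/well) plated 24 h, then compounds added at up to 57.5 uM final for 24 h at 37 °C. Firefly luminescence by Dual-Glo, normalized to vehicle (0%) and zero RLU (-100%).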
GPR32 ag = activates human resolvin D1 receptor GPR32 | O75388 | CHO-K1 GPR32 beta-arrestin PathHunter luminescence, 90 min; zero percent set by DMSO-only wells | activation, % at 76.9 µM | 2.5% of 48,000 active | AID 1346428;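 active = activation of at least 60% and not above a set upper limit, about 1 call in 100 departs from these limits; inconclusive = activation of 40% to 60%, or above that upper limit; inactive = activation under 40%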
Target sequence (O75388 whole entry, looked up): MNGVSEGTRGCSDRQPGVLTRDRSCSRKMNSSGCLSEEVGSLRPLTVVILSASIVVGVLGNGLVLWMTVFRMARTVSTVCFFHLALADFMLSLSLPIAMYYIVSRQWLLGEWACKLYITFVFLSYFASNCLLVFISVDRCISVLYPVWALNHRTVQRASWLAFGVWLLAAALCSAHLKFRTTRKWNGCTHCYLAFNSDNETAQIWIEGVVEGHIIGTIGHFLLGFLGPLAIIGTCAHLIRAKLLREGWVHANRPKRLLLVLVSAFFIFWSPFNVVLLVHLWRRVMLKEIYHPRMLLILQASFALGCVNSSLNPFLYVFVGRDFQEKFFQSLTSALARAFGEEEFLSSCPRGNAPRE
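CHO-K1 cells stably expressing ProLink-tagged GPR32 and Enzyme Activator-tagged beta-arrestin were seeded at 2,500 cells/well overnight, exposed to compounds for 90 min at 37 °C, then read by beta-Gal complementation chemiluminescence after 1 h detection reagent.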
HTT-AS act = activators of huntingtin-antisense promoter activity; HEK293 HTT-AS promoter firefly luciferase reporter, 24 h; response scale: percent change from vehicle, -100% = no light; Potency, µM (highest dose often 57.5 µM), most hits filed as activators; 0.24% of 48,000 active; note: nearly all actives have a fitted effect of over 55% in size
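Firefly luciferase signal from promoter-reporter HEK293 cells was scaled between vehicle (0%) and zero RLU (-100%). Compounds were tested at final concentrations of up to 57.5 uM over 24 h at 37 degrees C. PTC124 at 50 uM final served as control inhibitor.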
Of the large screens only hits and unclear results are named; the others gave an inactive call; ! = a repeat was not active. Only some compounds are listed: those with a hit (about 4.5% of all), similar ones and a draw of the others. Unless noted, calls come from the whole dose curve; as a rule, active = well fitted curve in the direction sought with a large enough effect; inconclusive = small, poorly fitted or top-dose-only effect, or another doubt; inactive = no such curve, though single readings can be large; an effect the other way counts as inactive or inconclusive.

CCCCN(C)CC(O)Cn1cc(/C=C/C(=O)c2ccc(C)cc2)c2ccccc21 (stereo not given)	OvCa metastasis inconclusive, NTMT1 inhibitor inconclusive, HTT prom inh inconclusive, GPR32 ag 65
O=C(Cc1ccccc1)Nc1cccc(-c2cn3cccnc3n2)c1	HTT-AS act 11µM
Cc1nn(-c2ccc(F)cc2)c(-n2cccc2)c1C(=O)NCCCN1CCN(c2ccccc2F)CC1	HTT prom inh inconclusive, GPR32 ag 110
Cc1ccc(NS(=O)(=O)c2ccc3[nH]c4c(c3c2)CCCC4)cc1N(C)C	HTT prom inh inconclusive, GPR32 ag 91.7
CC(=O)c1nn(-c2ccc(OC(F)(F)F)cc2)nc1Nc1ccc(Cl)cc1	none
CN1CCc2cccc3c2[C@H]1Cc1ccc(O)c(O)c1-3	NTMT1 inhibitor 22µM (no result: OvCa metastasis)
COc1ccc(OC)c(CNS(=O)(=O)c2ccc3[nH]c4c(c3c2)CCCCC4)c1	NTMT1 inhibitor inconclusive, HTT prom inh inconclusive, GPR32 ag 96.0
COc1ccc(NS(=O)(=O)c2ccc3nc(-c4ccccc4)[nH]c3c2)cc1	HTT prom inh inconclusive, GPR32 ag 115.6
Cn1cc(C2=C(c3cn(CCCSC(=N)N)c4ccccc34)C(=O)NC2=O)c2ccccc21	NTMT1 inhibitor 3.2µM (no result: OvCa metastasis, HTT prom inh, GPR32 ag, HTT-AS act)
Cc1c(Cl)cccc1NC(=O)c1cc(-c2cccs2)on1	GPR32 ag 91.4
CCCCC1C(=O)N(c2ccccc2)N(c2ccc(O)cc2)C1=O (stereo not given)	NTMT1 inhibitor inconclusive, HTT prom inh inconclusive, GPR32 ag 108.6 (no result: OvCa metastasis)
Cc1cc(C)c(NS(=O)(=O)c2ccc3c(c2)NC(=O)CCS3)c(C)c1	GPR32 ag 83
O=C(Cn1nnc(-c2ccccc2Cl)n1)Nc1ccc(Br)cc1	none
COc1ccc(C(=O)Nc2cc(-c3nc4ccccc4s3)ccc2OC)cc1	OvCa metastasis inconclusive
COc1ccc(CNC(=O)c2nc(Cn3nc(C)c(Br)c3C)no2)cc1OC	NTMT1 inhibitor 89µM
COCCCNC(=O)Cn1c(=O)n(Cc2ccc(C(=O)NCc3ccc(C)cc3)cc2)c(=O)c2ccccc21	NTMT1 inhibitor 79µM, GPR32 ag 98
CC(C)(C)c1ccc(C(=O)Nc2onc3c2CCCC3)cc1	HTT prom inh inconclusive, GPR32 ag 88, HTT-AS act inconclusive
CCN(CC)CCCC(C)Nc1c2ccc(Cl)cc2nc2ccc(OC)cc12 (stereo not given)	NTMT1 inhibitor 44.7µM! (no result: OvCa metastasis)
CCc1nonc1NC(=O)c1oc2ccccc2c1C	GPR32 ag 66, HTT-AS act inconclusive
COc1cc(NC(=O)c2c(C)nn(-c3ccc(F)cc3)c2-n2cccc2)cc(OC)c1	NTMT1 inhibitor inconclusive, GPR32 ag 103
C[C@H](NC(=O)[C@H]1NCC[C@@H]1O)c1ccc(-c2noc(CCC3CCCC3)n2)cc1	none (no result: OvCa metastasis, HTT prom inh, GPR32 ag, HTT-AS act)
CC1=C(C(=O)OC2CCCC2)C(c2cccc(Cl)c2Cl)CC(=O)N1 (stereo not given)	HTT prom inh inconclusive, GPR32 ag 83
CCOc1ccc(C(=O)Nc2ccc3oc(-c4ccc(Br)cc4)nc3c2)cc1	none
CCc1nonc1NC(=O)c1oc2ccc(C)cc2c1C	HTT-AS act inconclusive
CCc1ccc(NC(=O)CN(c2ccc(OC)cc2)S(=O)(=O)c2c(C)[nH]c(=O)[nH]c2=O)cc1	none
CCOc1ccccc1C(=O)Nc1ccc(-n2nncc2-c2ccccc2)cc1	HTT prom inh inconclusive
CCn1cc(S(=O)(=O)c2cccc(Cl)c2)c(=O)c2cc(F)c(N3CCN(c4ccccc4)CC3)cc21	HTT prom inh inconclusive
CC(=O)Nc1ccc(NS(=O)(=O)c2cc(Br)cc3c2N(C(=O)C2CC2)CC3)cc1	none
COc1cccc(N2CC(NC(=O)C3CCCC3)CC2=O)c1 (stereo not given)	none
CCCn1c(CCC(=O)Nc2cccc(C)c2C)nc2cccnc21	none
COc1ccc(S(=O)(=O)c2cn(Cc3ccccc3)c3cc(F)c(F)cc3c2=O)cc1	none
COc1cc(CN(C(=O)c2cc3ccccc3oc2=O)C2CCS(=O)(=O)C2)cc(OC)c1OC (stereo not given)	HTT-AS act inconclusive
COc1ccc(C(=O)Nc2cc(C)c(O)c(-c3nc4ccccc4s3)c2)cc1OC	none
Nc1ncnc2nc(-c3ccc(N4CCOCC4)nc3)cc(-c3cccc(Br)c3)c12	NTMT1 inhibitor 1.1µM
Clc1ccc(CNc2nc3ccccc3c3nc(-c4cccnc4)nn23)cc1	none
CCc1ccc(CN(C(=O)c2cc3ccccc3oc2=O)C2CCS(=O)(=O)C2)cc1 (stereo not given)	HTT-AS act 3.5µM
O=C(COc1ccccc1)Nc1cccc(-c2cn3cccnc3n2)c1	none
COc1ccc(C(=O)Nc2ccc(-c3nc4ccccc4s3)cc2C)cc1Cl	HTT-AS act 1µM
C#CC(C)(CC)NC(=O)Cn1nnc(-c2ccc(OCc3ccccc3F)cc2)n1 (stereo not given)	GPR32 ag 91
NNc1nncc2ccccc12	NTMT1 inhibitor inconclusive, HTT-AS act 7.7µM
COc1ccc(NS(=O)(=O)c2ccc(NC(=O)N3CCCC3)cc2)cc1	HTT prom inh inconclusive
Cc1cncn1CCc1nc2c3ccccc3nc(SCC(=O)Nc3ccc(F)cc3)n2n1	none
O=S(=O)(c1ccc2nc(Nc3ccc(F)cc3)ccc2c1)N1CCCC1	none
COc1cc(C2CC(=O)N(Cc3ccc(F)cc3)c3ccccc3S2)cc(OC)c1OC (stereo not given)	HTT prom inh 14.1µM
Cc1ccc(CCNC(=O)CN2C(=O)COc3ccc(S(=O)(=O)N4CCCC4)cc32)cc1	none
COc1ccc(NC(=O)Nc2cccc(-c3cn4cccnc4n3)c2)cc1	NTMT1 inhibitor inconclusive, GPR32 ag 77
CCOC(=O)c1cc(C)n(CC2CCC(C(=O)Nc3cccc(Cl)c3)CC2)c1C (stereo not given)	HTT prom inh inconclusive
Cc1nn(CCCC(=O)NCc2cccc(Cl)c2)c(=O)c2c1sc1ccccc12	none
O=C(CSc1nnc(-c2ccccc2F)o1)Nc1ccccc1Cl	NTMT1 inhibitor inconclusive, HTT-AS act 2.2µM
O=S(=O)(O)NC1CCCCC1	none (no result: OvCa metastasis)
Cc1cccc(NC(=O)c2ccc(CN3CC(=O)N4CCCCC4C3=O)cc2)c1C (stereo not given)	none
O=[S+]([O-])(c1ccc(N2CCOCC2)nc1)N1CCN([S+](=O)([O-])c2c(F)cccc2F)CC1	none (no result: OvCa metastasis, HTT prom inh, GPR32 ag, HTT-AS act)
COc1ccc(CCN2CCC(CNC(=O)c3cnn(-c4ccccc4)c3C3CCN(C(=O)OC(C)(C)C)CC3)CC2)cc1	OvCa metastasis inconclusive, NTMT1 inhibitor inconclusive
CCOc1ccc(NS(=O)(=O)c2ccc3c(c2)NC(=O)CCS3)cc1	HTT prom inh inconclusive, GPR32 ag 75
COc1ccc(-c2noc(CSc3nc(N)cc(=O)[nH]3)n2)cc1	HTT prom inh 22.4µM, GPR32 ag 98.3
CN1CCN(CCCNc2ncc(Cl)c(-c3cc4c(C(=O)NC5CC5)cccc4s3)n2)CC1	NTMT1 inhibitor 79µM (no result: OvCa metastasis, HTT prom inh, GPR32 ag, HTT-AS act)
Cn1nc(-c2ccc(C(=O)Nc3ccc(F)cc3)cc2)c2ccccc2c1=O	NTMT1 inhibitor inconclusive, HTT prom inh inconclusive, GPR32 ag 105.2
COC(=O)C1=CO[C@@H](O[C@@H]2O[C@H](CO)[C@@H](O)[C@H](O)[C@H]2O)[C@@H]2C(COC(C)=O)=C[C@H](O)[C@H]12	none (no result: OvCa metastasis, HTT prom inh, GPR32 ag, HTT-AS act)
Cc1nc2ccc(S(=O)(=O)CCC(=O)Nc3ccc(F)cc3C)cc2s1	NTMT1 inhibitor inconclusive
Cc1ccc2nc(SCc3nc(-c4ccc(Cl)cc4)no3)[nH]c2c1	NTMT1 inhibitor inconclusive
